Experimental findings from the supplement of paper PMC10681739 are described below.

Test [1] has as its target T1, ETS1 (UniProt P14921).
T1 sequence: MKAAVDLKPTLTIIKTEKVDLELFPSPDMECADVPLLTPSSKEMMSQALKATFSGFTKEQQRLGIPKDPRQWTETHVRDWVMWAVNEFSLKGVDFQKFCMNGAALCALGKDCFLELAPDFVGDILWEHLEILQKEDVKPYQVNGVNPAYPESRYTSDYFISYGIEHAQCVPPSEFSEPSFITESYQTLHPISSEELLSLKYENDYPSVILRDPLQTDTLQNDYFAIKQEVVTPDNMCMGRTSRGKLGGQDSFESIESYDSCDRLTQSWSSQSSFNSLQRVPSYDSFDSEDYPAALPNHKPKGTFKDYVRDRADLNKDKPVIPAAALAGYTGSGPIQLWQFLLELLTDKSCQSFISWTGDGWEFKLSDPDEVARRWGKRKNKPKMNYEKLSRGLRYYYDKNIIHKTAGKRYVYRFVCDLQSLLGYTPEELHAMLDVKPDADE
The experiment in a line: ETS1 binding intensity (PBM fluorescence), ETS1 alone (arbitrary fluorescence units); higher = stronger binding. Conditions: ETS1 concentration 1 nM; RUNX1 concentration 0 nM.

Test [2] concerns the target RUNX1 (UniProt Q01196). Nature of the test: RUNX1 binding intensity (PBM fluorescence), RUNX1 alone (arbitrary fluorescence units); higher = stronger binding. Conditions: RUNX1 concentration 2 nM; ETS1 concentration 0 nM. On the procedure: (§1)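 Cooperative gcPBM on 36-bp genomic probes with neighbouring ETS1 and RUNX1 sites. Recombinant human RUNX1 (2 nM) was incubated alone or with ETS1 (25 nM) and detected with anti-RUNX1 antibody plus Alexa488 secondary. Values are medians over 4 replicate spots; the RUNX1+ETS1 data were normalised to the RUNX1-only data. The probes sit in constant array flanks that are not printed.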

The target of test [3] is T1, ETS1. The experiment in a line: ETS1 binding intensity (PBM fluorescence) in presence of RUNX1, normalised to ETS1-only experiment (arbitrary fluorescence units); higher = stronger binding. As to conditions: ETS1 concentration 1 nM; RUNX1 concentration 25 nM.
For test [4], the target named is RUNX1 (UniProt Q01196). The experiment in a line: RUNX1 binding intensity (PBM fluorescence) in presence of ETS1, normalised to RUNX1-only experiment (arbitrary fluorescence units); higher = stronger binding. Conditions: RUNX1 concentration 2 nM; ETS1 concentration 25 nM. The protocol:
as §1
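Throughout, for RUNX1 binding intensity (PBM fluorescence) in presence of ETS1, normalised to RUNX1-only experiment: Full-length recombinant human ETS1 or RUNX1 bound to double-stranded 36-bp genomic probes on microarrays, detected by protein-specific primary antibody and Alexa488 secondary, spot fluorescence as median of four replicate spots.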
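Throughout, for RUNX1 binding intensity (PBM fluorescence), RUNX1 alone: Full-length recombinant human RUNX1 bound to double-stranded 36-bp genomic probes on a high-density microarray, scored as Alexa488 fluorescence per spot via anti-RUNX1 antibody, median of four replicate spots.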

Sequence of RUNX1 (Q01196 whole entry): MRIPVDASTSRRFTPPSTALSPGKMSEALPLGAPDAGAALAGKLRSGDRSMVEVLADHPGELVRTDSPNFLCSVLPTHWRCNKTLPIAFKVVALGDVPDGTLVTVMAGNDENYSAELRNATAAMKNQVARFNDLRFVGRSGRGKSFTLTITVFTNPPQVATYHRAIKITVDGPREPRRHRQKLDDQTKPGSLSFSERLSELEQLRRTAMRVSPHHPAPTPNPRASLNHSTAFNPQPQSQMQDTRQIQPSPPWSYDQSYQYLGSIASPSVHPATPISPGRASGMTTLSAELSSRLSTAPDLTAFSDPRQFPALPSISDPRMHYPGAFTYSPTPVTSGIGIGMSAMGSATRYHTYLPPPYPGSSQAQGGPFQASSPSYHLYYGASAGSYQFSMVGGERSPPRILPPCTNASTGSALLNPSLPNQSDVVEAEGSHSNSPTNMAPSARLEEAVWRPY

Consider GAACCACTTCCCTGAAACCATTTACCACATAAATCT, for which the ETS1 binding intensity in test [1] was 383; in test [3], 904. Besides, the figures for the RUNX1 binding intensity in test [2] and in test [4] were 1510 and 2470, respectively.

Take GGCACTTCCGGTCCTGACCTGAAGCGGTAACCGTCA: the ETS1 binding intensity is 8390 in test [1] and 8600 in test [3]. For the same sequence, the RUNX1 binding intensity in test [2] turned out to be 719; in test [4] it was 1820.

As for ACAAAGAAACCTACATCCTAAGCCACAGAATACAGC, the ETS1 binding intensity in test [1] was determined as 545; in test [3], 523. Also, the results for the RUNX1 binding intensity in test [2] and in test [4] were 930 and 881, respectively.

On to GACACCCCACACCGGAAACCTCAGACAGTCCTCAGC, for which the ETS1 binding intensity in test [1] was 4120; in test [3] it was 4680. The RUNX1 binding intensity is 1170 in test [2] and 2900 in test [4].

For the sequence GCAGAGTTTACAACAGGATGTGGTTATTGGCGCTGC, the ETS1 binding intensity came out at 8870 in test [1] and 46800 in test [3]. Moreover, the RUNX1 binding intensity in test [2] is 777; in test [4] it was 4380.

Take TGCCACATCCTGCCCCTCCCCAGGTCTAACCACCAA: the values for the ETS1 binding intensity in test [1] and in test [3] were 696 and 754, respectively. The RUNX1 binding intensity in test [2] was found to be 1260; in test [4] it was 3360.

For the sequence CCGCTGACATCCGCTTGGCCTGCGGCTTCTTTCTGT, the ETS1 binding intensity in test [1] came to 715; in test [3], 1030. The RUNX1 binding intensity stood at 1080 in test [2] and 2740 in test [4].

Consider CCAACTTTTGAGGGATGTGGTTACGTTTTCTAGATC, for which the ETS1 binding intensity in test [1] stood at 366; in test [3], 1440. Moreover, the RUNX1 binding intensity amounted to 1410 in test [2] and 1620 in test [4].

Consider TCCCGGGGAGGAAGTGGCGAGAATGCGGGGGTGGGC, for which the values for the ETS1 binding intensity in test [1] and in test [3] were 1340 and 1440, respectively. Besides, the RUNX1 binding intensity was found to be 906 in test [2] and 1120 in test [4].

On to CTCAGCTCCGCGGAAGTTGCGGTAAGTGGAGCTTTG, for which the ETS1 binding intensity in test [1] is 962; in test [3] it was 8730. For the same sequence, the RUNX1 binding intensity in test [2] came to 2210; in test [4], 5790.

Regarding GCTTGCTCCCACAGGAAACCGCAGGCTTCGGGCACA, the values for the ETS1 binding intensity in test [1] and in test [3] were 3190 and 9810, respectively. The figures for the RUNX1 binding intensity in test [2] and in test [4] were 7370 and 12000, respectively.

TGCAGCTTCCTGTCTGAGGCTTTGTGGTCCTTTCAT: the ETS1 binding intensity turned out to be 753 in test [1] and 889 in test [3]. Also, the RUNX1 binding intensity in test [2] is 862; in test [4], 2480.

Take GTGCCGGCGGCCGGATGTGGGCGGGGCCACGGGGAG: the ETS1 binding intensity in test [1] worked out at 8590; in test [3] it was 16200. For the same sequence, the RUNX1 binding intensity was 753 in test [2] and 4170 in test [4].

For the sequence TGATCAGCAAAAGGAAGTGGTTAACATGGCCCAGAA, the figures for the ETS1 binding intensity in test [1] and in test [3] were 1540 and 4770, respectively. For the same sequence, the RUNX1 binding intensity in test [2] amounted to 825; in test [4], 1990.

Consider GACCTGCCTTCCGGCCTCCGTCACATGACCGCACAG, for which the values for the ETS1 binding intensity in test [1] and in test [3] were 556 and 1210, respectively. Further, the RUNX1 binding intensity in test [2] was 1110; in test [4] it was 2000.

As for CCACGTAAAGGCGGAAGCGGTTGAGTGGACGCCATC, the ETS1 binding intensity was 3090 in test [1] and 4150 in test [3]. The figures for the RUNX1 binding intensity in test [2] and in test [4] were 708 and 1640, respectively.

With ATGGGGAACGGGAAATACGGCGGGAACCACAATCGC, the ETS1 binding intensity worked out at 734 in test [1] and 1700 in test [3]. Besides, the RUNX1 binding intensity in test [2] came out at 777; in test [4], 1020.

With GTTTCCACTTCCTGCTGTGCAGCAGTACCACCAAGA, the ETS1 binding intensity in test [1] turned out to be 1000; in test [3], 1030. For the same sequence, the RUNX1 binding intensity in test [2] worked out at 992; in test [4] it was 2800.

Take GGCAGGAAAGAGCTGATGCATTTCAACCGCAGCCTG: the ETS1 binding intensity in test [1] was 520; in test [3], 2430. The RUNX1 binding intensity in test [2] amounted to 1110; in test [4], 1040.

For GAGCCTGTTGCTTCCGGTTCAGAGCCCACATGCTGG, the ETS1 binding intensity was 3070 in test [1] and 3370 in test [3]. Also, the RUNX1 binding intensity stood at 736 in test [2] and 1940 in test [4].

Consider CTCAGGAATGCGGAAGTGCTCTGTGGGCACCCACCA, for which the values for the ETS1 binding intensity in test [1] and in test [3] were 2970 and 5950, respectively. Further, the RUNX1 binding intensity in test [2] was 707; in test [4] it was 1560.

Turning to CCCACCCGGAAATGAGCCAACAGTGGTTTCGCCCCG, the ETS1 binding intensity in test [1] stood at 1590; in test [3], 2010. The RUNX1 binding intensity in test [2] worked out at 782; in test [4], 1380.

On to AAATCCACTCAGAGGAAACCACAGGCCTGGCCCAGC, for which the ETS1 binding intensity in test [1] is 365; in test [3] it was 622. For the same sequence, the RUNX1 binding intensity is 1300 in test [2] and 1690 in test [4].

For the sequence ACAGGAAATGACATCAGAATCTCCAAACCACAACCA, the ETS1 binding intensity in test [1] stood at 1030; in test [3], 5020. Further, the RUNX1 binding intensity was 1390 in test [2] and 2110 in test [4].

With CAGACAGGAGGCGGATGTGGGTGGCGCAGAATGAGC, the values for the ETS1 binding intensity in test [1] and in test [3] were 1820 and 2250, respectively. The figures for the RUNX1 binding intensity in test [2] and in test [4] were 688 and 1920, respectively.

Consider AAACTACACCTCAGAGGATGTGGTTCCTTCTCTCAT, for which the ETS1 binding intensity worked out at 1130 in test [1] and 1730 in test [3]. For the same sequence, the RUNX1 binding intensity amounted to 854 in test [2] and 946 in test [4].

Turning to GTAAAAGAGGAAGTAACACCTCCTTGCGGTTGAGAC, the ETS1 binding intensity in test [1] came out at 1450; in test [3], 6840. Besides, the values for the RUNX1 binding intensity in test [2] and in test [4] were 1020 and 3280, respectively.

Turning to CCTCTGAGGCAGGAAGCTGCGGTGAAGTCTGAAGTT, the ETS1 binding intensity is 3300 in test [1] and 11800 in test [3]. Moreover, the RUNX1 binding intensity worked out at 871 in test [2] and 2070 in test [4].

Consider TGTTCAGGAACAGGAAATGAAACCCCGCAGCTTTGA, for which the values for the ETS1 binding intensity in test [1] and in test [3] were 8520 and 11300, respectively. Further, the RUNX1 binding intensity was 748 in test [2] and 1150 in test [4].

GTCGTCCCGGAAACCGGGATGCGGTTATCAGAGCGA: the ETS1 binding intensity was determined as 1860 in test [1] and 7110 in test [3]. For the same sequence, the RUNX1 binding intensity in test [2] was determined as 1000; in test [4], 3180.

As for GACCAATGTAAACAAGGATGTGGGTTCTCCGGCCAC, the ETS1 binding intensity amounted to 784 in test [1] and 3290 in test [3]. Also, the RUNX1 binding intensity came out at 785 in test [2] and 1190 in test [4].

For ATGGCGGAGCGGAAGTCCCAGCCACAACGCGAAAAG, the values for the ETS1 binding intensity in test [1] and in test [3] were 3810 and 5670, respectively. In addition, the values for the RUNX1 binding intensity in test [2] and in test [4] were 782 and 1370, respectively.

Take CCAGGGCCGGAAGTGCTGGTGGTGGTTTCCATCATG: the ETS1 binding intensity in test [1] came to 8960; in test [3], 13900. Moreover, the RUNX1 binding intensity in test [2] came out at 733; in test [4] it was 1750.

ATGTACATAGATACAGGATGTGGGTTTGTTACAAAG: the values for the ETS1 binding intensity in test [1] and in test [3] were 7940 and 24400, respectively. The RUNX1 binding intensity came out at 746 in test [2] and 3400 in test [4].

On to CCGGGACAGGAAGAGGCTGGGGACCGCGGCGAAGGT, for which the ETS1 binding intensity in test [1] came to 1440; in test [3], 1550. Besides, the RUNX1 binding intensity in test [2] stood at 710; in test [4], 1030.

As to AGCCGCCACTTCCTGTCTCTGCGGGTGCATGCTCTT, the ETS1 binding intensity in test [1] amounted to 3730; in test [3], 5990. The RUNX1 binding intensity in test [2] worked out at 863; in test [4] it was 3580.

For GCCCCCGGAAGCTGTCGCCCCGTGCGGTGTGTGCTG, the ETS1 binding intensity amounted to 1600 in test [1] and 2000 in test [3]. The RUNX1 binding intensity in test [2] was found to be 787; in test [4], 1330.
